Rows were chosen to be rich in hits. Some 2.9% of all compounds tested hit in one or more screens of this group.
DRD3 antagonist: D3 dopamine receptor (human) antagonism | max response, negative = inhibition, % | P35462 | D3R cells, DiscoveRx beta-arrestin luminescence, antagonist mode; hits give low values | hit rate 2.5% among 360,000; in the data active = max response below about -50%; inconclusive = no clear call, values can overlap the other calls; also: % is scaled to controls: 0 for no effect and ±100 for the full control effect
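Cells plated overnight at 1500 cells/well, then exposed to library compounds with dopamine controls for 90 minutes at 37 degrees C. DiscoveRx reagent added for 30–60 minutes at room temperature; luminescence read, quantitative HTS format.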
TSHR antag: blocks TSH signaling through the human TSH receptor; hit rate 0.2% among 330,000; TSHR-expressing cells, TSH-stimulated cAMP HTRF, 2 h; hits give low values; P16473; activity change, negative = inhibition, % at 11.5 µM;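 active = activity change below a set negative limit, meaning inhibition stronger than a set level, cut at about -70% in these data; inconclusive = activity change between two set negative limits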; also: % is scaled to controls: 0 for no effect and ±100 for the full control effect
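Read-out is FRET at 665 nm (cryptate excitation 337 nm) from a cryptate-tagged anti-cAMP antibody, competed by cell cAMP against cAMP-d2. Compounds are tested on freshly harvested TSHR cells challenged with 4nM TSH (EC80) for 2 hours at 37 deg C.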
B2AR arrestin: recruits beta-arrestin to the human beta2-adrenergic receptor; AID 492947; beta-arrestin recruitment to beta2AR, cell-based reporter; hit rate 0.02% among 330,000; Potency, µM (series often up to 46.1 µM), for the others: top-dose activation, most hits filed as activators; P07550; active = well fitted activation curve with a large enough effect; inconclusive = small, poorly fitted or top-dose-only effect;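 also: potency is read from the fitted curve at half-maximal effect; 0% = DMSO controls and full agonism = EC100 isoproterenol or metaproterenol; nearly all actives have a fitted effect of over 65% in size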
Target sequence (P07550 whole entry, looked up): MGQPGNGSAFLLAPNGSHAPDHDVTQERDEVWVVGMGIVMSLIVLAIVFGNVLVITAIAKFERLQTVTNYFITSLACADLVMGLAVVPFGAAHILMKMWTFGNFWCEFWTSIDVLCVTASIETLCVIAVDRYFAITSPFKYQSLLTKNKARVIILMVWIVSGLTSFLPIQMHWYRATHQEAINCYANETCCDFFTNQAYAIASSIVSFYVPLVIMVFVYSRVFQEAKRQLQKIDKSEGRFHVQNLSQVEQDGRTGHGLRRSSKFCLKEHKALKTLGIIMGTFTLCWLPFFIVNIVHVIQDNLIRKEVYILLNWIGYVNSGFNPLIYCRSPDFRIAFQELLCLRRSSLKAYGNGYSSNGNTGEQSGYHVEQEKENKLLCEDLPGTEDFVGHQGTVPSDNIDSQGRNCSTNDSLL
DRD3 agonist: activates the human D3 dopamine receptor; D3R DiscoveRx beta-arrestin cells, luminescence, 90 min; max activation, %; hit rate 0.58% among 410,000; AID 652048; in the data active = max activation above about 30%; also: 0% is about no effect
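Agonist mode: compounds and dopamine controls were applied to plated cells for 90 min at 37 degrees C after an overnight attachment at 1500 cells/well. Luminescent read-out followed 30 - 60 minutes at room temperature with DiscoveRx detection reagent.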
An asterisk follows results filed as active; ? = inconclusive; nt = no result given; ! = not confirmed by another sample.

SMILES	DRD3 antagonist	TSHR antag	B2AR arrestin	DRD3 agonist
Cc1cccc(NC(=O)CSc2nc(C)c(CC(=O)c3ccc(Br)cc3)c(C)c2C#N)c1C	-53*	8	0%	2
Cc1cc(NC(=O)CNCC(c2ccccc2)N(C)C)c([N+](=O)[O-])cc1C (stereo not given)	-54*	12	0%	3
COc1cc(C2CC(=O)Nc3ccc4ccccc4c32)ccc1OC(=O)C(C)C (stereo not given)	nt	nt	nt	-5
Cc1nn2c3c(cnc2c1-c1ccc(Cl)cc1)C(=O)CC(c1ccco1)C3 (stereo not given)	-52*	-2	0%	0
Cc1ccccc1S(=O)(=O)N1[C@@H](c2ccccc2)C(C(=O)O)=CC[C@H]1c1ccc(Cl)cc1	-56*	-5	-1%	-30
CC(C)c1ccccc1NC(=O)CN1C(=O)c2cccc3cccc1c23	nt	nt	nt	-4
COc1ccc(NC(=O)CN(C)CC(=O)N2CCCCCC2)cc1	-65*	15	0%	1
C[C@H](CO)N1C[C@H](C)[C@@H](CN(C)S(=O)(=O)c2cn(C)cn2)Oc2ccc(NS(=O)(=O)c3ccccc3)cc2C1=O	7	-5	0%	35*
CC(C)(C)c1ccc(OCCCN2CCCC2)cc1	-11	0	0%	-2
CCN(C(=O)c1cn(CC)c(=O)c2cc(OC)c(OC)cc12)c1ccc(C)c(C)c1	nt	nt	nt	-8
CCN(CC)C(C(=O)Nc1ccc(C(C)C)cc1)c1ccc2c(c1)OCO2 (stereo not given)	-54*	-1	0%	1
CSc1ccc(/C=N/N2CCN(Cc3ccc(Cl)cc3)CC2)cc1	-54*	4	0%	-18
C=CCSc1nc2ccccc2n2cnnc12	7	-5	0%	0
CCN1CCN(c2ncnc3scc(-c4ccc(C)cc4)c23)CC1	-92*	-7	0%	-7
Cn1cc(C(=O)NCCc2ccccc2)c(=O)c2cc(S(=O)(=O)N3CCCCCC3)ccc21	nt	nt	nt	2
Cc1ccc(S(=O)(=O)Nc2cccc(NC(=O)CN3CCCCC3)c2)cc1	-15	-2	0%	-10
C[C@@H](O[C@H]1OCCN(Cc2n[nH]c(=O)[nH]2)[C@H]1c1ccc(F)cc1)c1cc(C(F)(F)F)cc(C(F)(F)F)c1	nt	nt	nt	14
N#CC[C@H](c1ccccc1)N1CCN(Cc2ccccc2)CCC1=O	-10	11	0%	34*
CCOC(=O)C(=CNc1ccc(NC2=NCC(C)(C)S2)cc1)C(=O)OCC	104	0	-1%	52*
CN(C)CCNc1ncnc2c1ncn2[C@H]1CN(Cc2ccc(Cl)cc2)C[C@@H](CO)O1	?	nt	nt	-6
Cc1nc(N2CCN(c3ccccc3O)CC2)c2c(-c3ccccc3)csc2n1	115	-19	0%	32*
COc1ccc(OC)c(C2C(C(=O)Nc3nc4ccccc4s3)=C(C)NC3=C2C(=O)CCC3)c1 (stereo not given)	44	-13	0%	30*
O=C(c1ccc2c(c1)N(Cc1ccc(F)cc1)C(=O)c1ccccc1S2=O)N1CCC(Cc2ccccc2)CC1 (stereo not given)	nt	nt	nt	2
CCn1c2ccc(C)cc2c2nnc(SCCN3CCOCC3)nc21	-23	-19	-1%	-2
Cc1c(C(=O)N2CC(C)OC(C)C2)oc2ccccc12 (stereo not given)	-72*	-5	0%	-1
SMILES	DRD3 antagonist	TSHR antag	B2AR arrestin	DRD3 agonist
Cc1ccc([C@@H]2CC=C(C(=O)O)[C@H](c3ccc(Cl)cc3)N2S(=O)(=O)c2ccccc2C)cc1	-61*	-2	-1%	-44
COc1ccccc1CNC(=O)Nc1nc(C(N)CCc2ccccc2)cs1 (stereo not given)	0	nt	nt	-7
C#CCOCCOCCOCCNc1nc(N2CCN(C(=O)[C@H]([C@@H](C)CC)n3cc([C@@H](N)CC(C)C)nn3)CC2)nc(N2CCN(C(=O)[C@H](Cc3cc4ccccc4[nH]3)n3cc([C@@H](N)Cc4ccc(O)cc4)nn3)CC2)n1	-17	8	0%	-11
CC(=O)OCCCNc1cc(Sc2ccc(C)cc2)c2nonc2c1[N+](=O)[O-]	-73*	-21	0%	-35
COc1ccc(CCNCC(=O)Nc2ccc(C)c(S(=O)(=O)N(C)C)c2)cc1	-52*	-2	0%	-20
COc1cccc(N=Nc2ccc3cccnc3c2O)c1	-139*	4	3%	-21
COc1cc(NC(=O)C2CCN(S(=O)(=O)c3ccc4c(c3)oc(=O)n4C)CC2)cc(OC)c1	nt	nt	nt	-9
COc1cc(SSc2cc(OC)cc([N+](=O)[O-])c2N)c(N)c([N+](=O)[O-])c1	-77*	-14	14µM*	-25
O=c1[nH]c(SCc2ccccc2)nc2c1CCCC2	nt	nt	nt	10
Cc1c(I)c(=O)n(-c2ccccc2)n1C	nt	nt	nt	-1
COCC(=O)Nc1ncc(S(=O)(=O)c2ccc([N+](=O)[O-])cc2)s1	-13	-4	0%	-4
Cc1ccc(NC(=S)N(CCCN2CCC(C)CC2)Cc2ccco2)cc1C	-52*	-1	0%	-34
S=c1[nH]nc(-c2cc(-c3ccccc3)n[nH]2)n1/N=C/c1ccc(Cl)cc1	-55*	-4	-1%	-17
COc1ccc(OCC(=O)N2CCN(C(=O)c3ccc(OC)c(OC)c3)CC2)cc1	nt	nt	nt	6
CN1C(=O)C2CCCCN2c2ccc(C(=O)NCc3ccccc3Br)cc21 (stereo not given)	nt	nt	nt	-15
CCCC(=O)Nc1ccc2c(c1)nc(CCN1CCN(c3ccccn3)CC1)n2C	-5	-6	0%	57*
CC(=O)Nc1ccc(NC(=O)C2Cc3ccccc3N2C(=O)c2ccccc2)cc1 (stereo not given)	nt	nt	nt	7
Cc1ccc(NC(=O)c2nnn(CC(=O)Nc3ccc4c(c3)OCO4)c2N)cc1C	-11	14	0%	-2
COc1ccc(NC(=O)CCNS(=O)(=O)c2ccc3c(c2)CC(C)N3C(C)=O)cc1 (stereo not given)	-4	-92*	0%	4
COC(=O)c1ccc(/C=C(\C#N)C(=O)NC(C)c2ccccc2)cc1 (stereo not given)	-56*	-11	0%	1
CCN(C(=O)CSc1nncn1-c1ccccc1)C1CCS(=O)(=O)C1 (stereo not given)	-3	3	0%	4
NS(=O)(=O)c1ccc(NC2=CC(=O)C(=O)c3ccccc32)cc1	-53*	-12	-1%	-7
COc1ccc(C(=O)NCC(c2ccc(Cl)cc2)N2CCCCC2)cc1 (stereo not given)	nt	nt	nt	-17
CCOc1cc(-c2ccc(OC(=O)c3ccccc3F)cc2)cc(=O)c2c(C)oc(C)c12	nt	nt	nt	-11
COc1ccccc1CNc1ccc(-c2nc(-c3cccc(C)c3)no2)cc1[N+](=O)[O-]	nt	nt	nt	3
SMILES	DRD3 antagonist	TSHR antag	B2AR arrestin	DRD3 agonist
O=C(Nc1ccc(S(=O)(=O)N2CCCC2)cc1)c1ccc(CN2CCc3ccccc3C2)cc1	?	-27	0%	-24
CC(=O)Nc1ccc(-c2ccnc3c2CC(C)(C(=O)Nc2cccc(Oc4ccccc4)c2)O3)cc1 (stereo not given)	-66*	nt	nt	-19
Cc1ccc(C(=O)Nc2nc3ccccc3n2CCN2CCCC2)cc1	-61*	0	0%	-25
Cc1ccc(OCCCCn2c(-c3ccc(Cl)cc3)nc3ccccc3c2=O)cc1	nt	nt	nt	-3
Cc1ccc(NC(=O)NCCN2CCN(c3ccccc3)CC2)cc1Cl	-71*	13	0%	-7
CCc1ccc2[nH]c(O)c(N=NC3=NC(=O)CS3)c2c1	-6	-5	1%	-5
O=S(=O)(c1ccccc1)N1CCN(Cc2c(O)ccc3ccccc23)CC1	4	25	0%	6
COc1ccc(C(=O)CCN2CCN(c3ccccc3OC)CC2)cc1	-83*	15	0%	-21
CCc1cc(=O)oc2cc(C)c(CN3CCCC(C)C3)c(O)c12 (stereo not given)	-28	-8	-1%	-24
O=C(CCN1CCc2ccccc2C1)Nc1ccc(F)c(F)c1	-103*	3	-1%	-18
Cc1ccccc1-c1nc(CN2CCC(C(=O)NCCCN3CCOCC3)CC2)c(C)o1	-9	5	0%	-22
